From PubChem BioAssay (NCATS)
Inconclusive results are not listed. A call without a number means that no potency is given here. The source made the active and inactive calls. Calls come from the whole dose curve; as a rule, active = well fitted cell-killing curve with a large enough effect; inconclusive = small, poorly fitted or top-dose-only effect; inactive = flat fitted curve, though single readings scatter.

Test: Cellular viability qHTS for adrenocortical cancer (ACC) cell line NCI-H295R (AID 1963990); note: nearly all actives have a fitted effect of over 60% in size
Conditions: CellTiter-Glo ATP luminescence, 48 h; series mostly up to 46.1 µM
Summary of the method: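 IC50 and maximal efficacy derive from four-parameter logistic modelling of titration curves, with reads scaled between DMSO-only wells (0%) and doxorubicin hydrochloride (100% inhibition). Compounds spanned up to 46 uM over 48 h.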
Potency is the fitted concentration of half-maximal effect.

| Structure (SMILES) | Potency |
| --- | --- |
| Cc1cc2nc3ccc(=[N+](C)C)cc-3sc2cc1N | 5.8 µM (active) |
| COc1ccc2c(c1)CC[C@@H]1[C@@H]2CC[C@]2(C)[C@@H](NCCCCCCN3C(=O)C=CC3=O)CC[C@@H]12 | inactive |
| COc1ccc2c(c1)[C@]1(C[C@H]1c1ccc3c(/C=C/c4ccc(CN5C[C@@H](C)O[C@@H](C)C5)cc4)n[nH]c3c1)C(=O)N2 | 6.31 µM (active) |
| CCNC(=O)NCCCOc1cccc(CN2CCCCC2)c1 | inactive |
| C[C@@H](OC[C@@]1(c2ccccc2)CC[C@]2(CCC(=O)N2)CN1)c1cc(C(F)(F)F)cc(C(F)(F)F)c1 | 25.1 µM (active) |
| COc1cc2ncnc(Oc3cccc(NC(=O)Nc4cc(C(C)(C)C(F)(F)F)on4)c3)c2cc1OC | inactive |
| Nc1ccc(S(=O)(=O)NCc2ccccc2)cc1 | inactive |
| CC(C)(O)C1CCC(Nc2ccc3ncc(-c4cccc(C(F)(F)F)c4)n3n2)CC1 (stereo not drawn) | 4.47 µM (active) |
